# About 410 targets per protein were measured; listed, in parts, are those with the strongest signals and a random draw of the rest.
# B1: SspB C123 (Streptococcus gordonii), Q54186 (protein)
# chain: MAHFHYSSLLAQPQINKEIKNEDGVDIDRTLVAKQSIGKFELKTEALTAGRPKTTSFVLVDPLPTGYKFDLDATKAASTGFDTTYDEASHTVTFKATDETLATYNADLTKPVETLHPTVVGRVLNDGATYTNNFTLTVNDAYGIKSNVVRVTTPGKPNDPDNPNNNYIKPTKVNKNKEGLNIDGKEVLAGSTNYYELTWDLDQYKGDKSSKEAIQNGFYYVDDYPEEALDVRPDLVKVADEKGNQVSGVSVQQYDSLEAAPKKVQDLLKKANITVKGAFQLFSADNPEEFYKQYVSTGTSLVITDPMTVKSEFGKTGGKYENKAYQIDFGNGYATEVVVNNVPKITPKKDVTVSLDPTSENLDGQTVQLYQTFNYRLIGGFIPQNHSEELEDYSFVDDYDQAGDQYTGNYKTFSSLNLTMKDGSVIKAGTDLTSQTTAETDATNGIVTVRFKEDFLQKISLDSPFQAETYLQMRRIAIGTFENTYVNTVNKVAYASAAALEHHHHHH
# Columns and labels:
# Test in all cases: glycan array binding signal (z-score within array); higher = stronger binding
# Conditions in all cases: glycan notation: IUPAC condensed, linker removed
# [1] = target: Fuc(a1-2)Gal(b1-3)GalNAc(a1-3)[Fuc(a1-2)]Gal(b1-4)GlcNAc
# Outline: (§1)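 Arrays were curated from the Consortium for Functional Glycomics database, 3228 in total, and kept only where the protein sequence was available. Binding is expressed as a within-array Z-score. This score was averaged across arrays of the same protein sequence at different concentrations or buffers and across linkers, and negative values can be read as non-binding.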
# [2] = target: Fuc(a1-2)Gal(b1-3)GlcNAc(b1-3)[Gal(b1-4)GlcNAc(b1-6)]Gal(b1-4)Glc
# Outline: as §1
# [3] = target: Fuc(a1-2)Gal(b1-4)GlcNAc(b1-2)[Fuc(a1-2)Gal(b1-4)GlcNAc(b1-4)]Man(a1-3)[Fuc(a1-2)Gal(b1-4)GlcNAc(b1-2)Man(a1-6)]Man(b1-4)GlcNAc(b1-4)GlcNAc
# Outline: as §1
# [4] = target: Fuc(a1-2)Gal(b1-4)GlcNAc(b1-3)GalNAc
# Outline: as §1
# [5] = target: Fuc(a1-2)Gal(b1-4)[Fuc(a1-3)]GlcNAc(b1-3)GalNAc
# Outline: as §1
# [6] = target: Fuc(a1-2)[GalNAc(a1-3)]Gal
# Outline: as §1
# [7] = target: Fuc(a1-2)[GalNAc(a1-3)]Gal(b1-3)GlcNAc
# Outline: as §1
# [8] = target: Fuc(a1-2)[GalNAc(a1-3)]Gal(b1-3)GlcNAc(b1-6)GalNAc
# Outline: as §1
# [9] = target: Fuc(a1-2)[GalNAc(a1-3)]Gal(b1-4)GlcNAc
# Outline: as §1
# [10] = target: Fuc(a1-3)[Gal3S(b1-4)]GlcNAc
# Outline: as §1
# [11] = target: Gal(a1-3)Gal(b1-4)GlcNAc(b1-3)GalNAc
# Outline: as §1
# [12] = target: Gal(b1-3)GlcNAc(b1-3)Gal(b1-4)Glc
# Outline: as §1
# Gal(b1-4)GlcNAc(b1-2)Man = target: Gal(b1-4)GlcNAc(b1-2)Man
# Outline: as §1
# [13] = target: Gal(b1-4)GlcNAc(b1-3)Gal(b1-3)GlcNAc
# Outline: as §1
# [14] = target: Gal(b1-4)GlcNAc(b1-3)Gal(b1-4)GlcNAc(b1-3)Gal(b1-4)GlcNAc(b1-2)Man(a1-3)[Gal(b1-4)GlcNAc(b1-3)Gal(b1-4)GlcNAc(b1-3)Gal(b1-4)GlcNAc(b1-2)Man(a1-6)]Man(b1-4)GlcNAc(b1-4)[Fuc(a1-6)]GlcNAc
# Outline: as §1
# [15] = target: Gal(b1-4)GlcNAc(b1-3)Gal(b1-4)GlcNAc(b1-3)Gal(b1-4)GlcNAc(b1-3)Gal(b1-4)GlcNAc(b1-3)Gal(b1-4)GlcNAc(b1-2)Man(a1-3)[Gal(b1-4)GlcNAc(b1-3)Gal(b1-4)GlcNAc(b1-3)Gal(b1-4)GlcNAc(b1-3)Gal(b1-4)GlcNAc(b1-3)Gal(b1-4)GlcNAc(b1-2)Man(a1-6)]Man(b1-4)GlcNAc(b1-4)[Fuc(a1-6)]GlcNAc
# Outline: as §1
# [16] = target: Gal(b1-4)GlcNAc(b1-3)Gal(b1-4)GlcNAc(b1-3)Gal(b1-4)GlcNAc(b1-3)Gal(b1-4)GlcNAc(b1-3)Gal(b1-4)GlcNAc(b1-2)[Gal(b1-4)GlcNAc(b1-3)Gal(b1-4)GlcNAc(b1-3)Gal(b1-4)GlcNAc(b1-3)Gal(b1-4)GlcNAc(b1-3)Gal(b1-4)GlcNAc(b1-6)]Man(a1-6)[Gal(b1-4)GlcNAc(b1-3)Gal(b1-4)GlcNAc(b1-3)Gal(b1-4)GlcNAc(b1-3)Gal(b1-4)GlcNAc(b1-3)Gal(b1-4)GlcNAc(b1-2)Man(a1-3)]Man(b1-4)GlcNAc(b1-4)[Fuc(a1-6)]GlcNAc
# Outline: as §1
# [17] = target: Gal(b1-4)GlcNAc(b1-3)GalNAc
# Outline: as §1
# [18] = target: Gal(b1-4)GlcNAc(b1-6)[Gal(b1-3)]GalNAc
# Outline: as §1
# [19] = target: Gal3S(b1-3)[Fuc(a1-4)]GlcNAc
# Outline: as §1
# Gal3S(b1-4)Glc6S = target: Gal3S(b1-4)Glc6S
# Outline: as §1
# Gal3S(b1-4)GlcNAc = target: Gal3S(b1-4)GlcNAc
# Outline: as §1
# [20] = target: Gal3S(b1-4)[Fuc(a1-3)]Glc6S
# Outline: as §1
# Gal6S(b1-4)GlcNAc6S = target: Gal6S(b1-4)GlcNAc6S
# Outline: as §1
# [21] = target: GalNAc(b1-3)Gal(a1-6)Gal(b1-4)Glc
# Outline: as §1
# GalNAc4S6S(b1-4)GlcNAc = target: GalNAc4S6S(b1-4)GlcNAc
# Outline: as §1
# Glc(b1-4)Glc = target: Glc(b1-4)Glc
# Outline: as §1
# GlcA(b1-3)Gal = target: GlcA(b1-3)Gal
# Outline: as §1
# GlcA(b1-6)Gal = target: GlcA(b1-6)Gal
# Outline: as §1
# [22] = target: GlcNAc(b1-2)Man(a1-3)[GlcNAc(b1-4)][GlcNAc(b1-2)Man(a1-6)]Man(b1-4)GlcNAc(b1-4)[Fuc(a1-6)]GlcNAc
# Outline: as §1
# [23] = target: GlcNAc(b1-3)Gal(b1-4)GlcNAc(b1-3)Gal(b1-4)GlcNAc(b1-3)Gal(b1-4)GlcNAc(b1-2)Man(a1-3)[GlcNAc(b1-3)Gal(b1-4)GlcNAc(b1-3)Gal(b1-4)GlcNAc(b1-3)Gal(b1-4)GlcNAc(b1-2)Man(a1-6)]Man(b1-4)GlcNAc(b1-4)[Fuc(a1-6)]GlcNAc
# Outline: as §1
# [24] = target: GlcNAc(b1-3)Gal(b1-4)GlcNAc(b1-3)[GlcNAc(b1-3)Gal(b1-4)GlcNAc(b1-3)]GalNAc
# Outline: as §1
# GlcNAc(b1-6)GalNAc = target: GlcNAc(b1-6)GalNAc
# Outline: as §1
# Man(a1-6)Man = target: Man(a1-6)Man
# Outline: as §1
# [25] = target: Neu5Ac(a2-3)Gal(b1-3)GalNAc(b1-3)Gal(a1-4)Gal(b1-4)Glc
# Outline: as §1
# [26] = target: Neu5Ac(a2-3)Gal(b1-3)GalNAc(b1-4)[Neu5Ac(a2-8)Neu5Ac(a2-3)]Gal(b1-4)Glc
# Outline: as §1
# [27] = target: Neu5Ac(a2-3)Gal(b1-4)[Fuc(a1-3)]GlcNAc(b1-3)Gal(b1-4)[Fuc(a1-3)]GlcNAc(b1-3)Gal(b1-4)[Fuc(a1-3)]GlcNAc
# Outline: as §1
# [28] = target: Neu5Ac(a2-3)Gal(b1-4)[Fuc(a1-3)]GlcNAc(b1-3)GalNAc
# Outline: as §1
# [29] = target: Neu5Ac(a2-3)Gal(b1-4)[Fuc(a1-3)]GlcNAc(b1-6)[Neu5Ac(a2-3)Gal(b1-3)]GalNAc
# Outline: as §1
# [30] = target: Neu5Ac(a2-3)Gal6S(b1-4)[Fuc(a1-3)]GlcNAc
# Outline: as §1
# Neu5Ac(a2-6)Gal(b1-4)Glc = target: Neu5Ac(a2-6)Gal(b1-4)Glc
# Outline: as §1
# [31] = target: Neu5Ac(a2-6)Gal(b1-4)GlcNAc(b1-2)Man(a1-6)Man(b1-4)GlcNAc(b1-4)GlcNAc
# Outline: as §1
# [32] = target: Neu5Ac(a2-6)Gal(b1-4)GlcNAc(b1-3)Gal(b1-3)GlcNAc
# Outline: as §1
# [33] = target: Neu5Ac(a2-6)Gal(b1-4)GlcNAc(b1-3)Gal(b1-4)GlcNAc(b1-3)Gal(b1-4)GlcNAc(b1-2)Man(a1-3)[Neu5Ac(a2-6)Gal(b1-4)GlcNAc(b1-3)Gal(b1-4)GlcNAc(b1-3)Gal(b1-4)GlcNAc(b1-2)Man(a1-6)]GalNAc
# Outline: as §1
# [34] = target: Neu5Ac(a2-6)Gal(b1-4)GlcNAc(b1-3)Gal(b1-4)[Fuc(a1-3)]GlcNAc(b1-3)Gal(b1-4)[Fuc(a1-3)]GlcNAc
# Outline: as §1
# [35] = target: Neu5Ac(a2-6)Gal(b1-4)GlcNAc(b1-3)[Neu5Ac(a2-6)Gal(b1-4)GlcNAc(b1-6)]GalNAc
# Outline: as §1
# [36] = target: Neu5Ac(a2-8)Neu5Ac(a2-8)Neu5Ac(a2-3)[Gal(b1-3)GalNAc(b1-4)]Gal(b1-4)Glc
# Outline: as §1
# [37] = target: Neu5Ac(a2-8)Neu5Gc(a2-3)Gal(b1-4)GlcNAc
# Outline: as §1
# [38] = target: Neu5Ac9Ac(a2-3)Gal(b1-4)GlcNAc
# Outline: as §1
# [39] = target: Neu5Ac9Ac(a2-6)Gal(b1-4)GlcNAc
# Outline: as §1
# [40] = target: Neu5Gc(a2-8)Neu5Gc(a2-3)Gal(b1-4)GlcNAc
# Outline: as §1
binder,measurement,setting,value
B1,glycan array binding signal (z-score),[1],-1.8
same,glycan array binding signal (z-score),[2],-0.17
same,glycan array binding signal (z-score),[3],2.68
same,glycan array binding signal (z-score),[4],-0.78
same,glycan array binding signal (z-score),[5],3.99
same,glycan array binding signal (z-score),[6],-0.539
same,glycan array binding signal (z-score),[7],0.229
same,glycan array binding signal (z-score),[8],-0.099
same,glycan array binding signal (z-score),[9],-0.406
same,glycan array binding signal (z-score),[10],0.073
same,glycan array binding signal (z-score),[11],-0.133
same,glycan array binding signal (z-score),[12],0.516
same,glycan array binding signal (z-score),Gal(b1-4)GlcNAc(b1-2)Man,-0.183
same,glycan array binding signal (z-score),[13],1.37
same,glycan array binding signal (z-score),[14],1.26
same,glycan array binding signal (z-score),[15],0.993
same,glycan array binding signal (z-score),[16],2.74
same,glycan array binding signal (z-score),[17],0.085
same,glycan array binding signal (z-score),[18],0.155
same,glycan array binding signal (z-score),[19],0.284
same,glycan array binding signal (z-score),Gal3S(b1-4)Glc6S,0.314
same,glycan array binding signal (z-score),Gal3S(b1-4)GlcNAc,0.468
same,glycan array binding signal (z-score),[20],5.71
same,glycan array binding signal (z-score),Gal6S(b1-4)GlcNAc6S,1.05
same,glycan array binding signal (z-score),[21],-0.455
same,glycan array binding signal (z-score),GalNAc4S6S(b1-4)GlcNAc,-0.886
same,glycan array binding signal (z-score),Glc(b1-4)Glc,-0.604
same,glycan array binding signal (z-score),GlcA(b1-3)Gal,-1.48
same,glycan array binding signal (z-score),GlcA(b1-6)Gal,3.52
same,glycan array binding signal (z-score),[22],-0.492
same,glycan array binding signal (z-score),[23],0.372
same,glycan array binding signal (z-score),[24],0.786
same,glycan array binding signal (z-score),GlcNAc(b1-6)GalNAc,-0.398
same,glycan array binding signal (z-score),Man(a1-6)Man,3.13
same,glycan array binding signal (z-score),[25],-0.945
same,glycan array binding signal (z-score),[26],-0.494
same,glycan array binding signal (z-score),[27],2.7
same,glycan array binding signal (z-score),[28],2.98
same,glycan array binding signal (z-score),[29],3.38
same,glycan array binding signal (z-score),[30],-0.28
same,glycan array binding signal (z-score),Neu5Ac(a2-6)Gal(b1-4)Glc,-0.254
same,glycan array binding signal (z-score),[31],-0.261
same,glycan array binding signal (z-score),[32],-0.017
same,glycan array binding signal (z-score),[33],3.21
same,glycan array binding signal (z-score),[34],0.632
same,glycan array binding signal (z-score),[35],-0.829
same,glycan array binding signal (z-score),[36],5.25
same,glycan array binding signal (z-score),[37],-0.198
same,glycan array binding signal (z-score),[38],-0.938
same,glycan array binding signal (z-score),[39],0.758
same,glycan array binding signal (z-score),[40],-0.249
